Several values for one entry are separate records, joined by “and”; a condition that tells them apart may be missing. Equal values may be shown once. The panel holds about 83,000 compounds, 20% with a hit somewhere; the sample as a whole holds those more often.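 Treatment: one concentration, 48 hours, 96-well format. Scoring: percent growth, with anything below 10 considered active.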 The source holds several records for some structures; these can differ, active in one and inactive in another. Activity calls are given as the source filed them.

One test concerns UACC-257 melanoma. Nature of the test: NCI-60 one-dose screen, 48 h (100 = growth as untreated, 0 = no growth, -100 = all killed). The following applies: 10 µM unless noted.
Turning to `COc1ccc(/C(C#N)=C/c2ccccn2)cc1`, the growth is 110% (inactive) and 112% (inactive).
In the case of `O=C1OC2(c3ccccc31)c1ccc(O)c(O)c1Oc1c2ccc(O)c1O`, the growth was 106% (inactive).
Same read-out and setting: the result for `CC(=O)Nc1cccc2c1CCCC2` reads 67.1% (inactive) and 102% (inactive); that for `CN(C)c1ccc2nc3ccc(N)cc3[n+](-c3ccccc3)c2c1`, -12.2% (active) and -21% (active); that for `CCN(CC)CCOc1ccc(/C=N/Nc2nc3c([nH]2)c(=O)n(C)c(=O)n3C)cc1`, 102% (inactive) and 108% (inactive).
`O=C1CCN(Cc2ccccc2)C(=S)N1`: the growth was 114% (inactive) and 107% (inactive).
Still for that read-out and setting: for `CC(C)Cc1ccc(C(C)C(=O)NCc2ccc(Cn3c(=O)sn(CCCI)c3=O)cc2)cc1` (configuration not stated) the value was 77.8% (inactive) and -19.9% (active); for `CCc1c(CC(=O)O)c2cc(C)ccc2n1Cc1ccc(Cl)cc1`, 87.7% (inactive).
In the case of `CNC(=O)c1ccc(C)c(-n2c(C)cc(OCc3ccc(F)cc3F)c(Br)c2=O)c1`, the growth is 70.5% (inactive).
With `O=[N+]([O-])c1ccc(-n2[nH]nnc2=S)cc1`, the growth was 113% (inactive).
Still for that read-out and setting: for `COC(=O)/C=C/c1cc(O)c2c(c1)C(C(=O)OC)C(c1ccc(O)c(O)c1)O2` (configuration not stated) the value was 62.4% (inactive) and 60.6% (inactive); for `COC(=O)c1nc(N)nc(C(=O)OC)c1C(=O)c1ccc(OC)cc1`, 100% (inactive) and 86.7% (inactive); for `COc1cc2c(c(OC)c1OC)-c1ccc(OC)c(=O)cc1[C@@H](NC(C)=O)CC2`, 76.9% (inactive) and 66.3% (inactive) and 24.9% (inactive).
With `CN1CCN(c2ccc3nc(-c4c(N)c5c(F)cccc5[nH]c4=O)[nH]c3c2)CC1`, the growth was -59.4% (active) and -18.1% (active).
Take `NC(=S)NN=C1CCC(C2CCCCC2)CC1` (configuration not stated): the growth is 66.4% (inactive) and 66.9% (inactive).
`c1ccc2cc(C[n+]3ccn(Cc4ccc5ccccc5n4)c3)ccc2c1`: the growth is -25.3% (active) and -8.7% (active).
For the compound `CN(C)CCC(=O)c1ccc(Cl)cc1`, the growth was 103% (inactive) and 104% (inactive).
Consider `Fc1ccccc1Nc1n[nH]c(=S)s1`, for which the growth is 103% (inactive).
Regarding `CCOc1ccc2cc(-c3nn(CC4CCN(C)CC4)c4ncnc(N)c34)ccc2c1`, the growth was -67.9% (active).
Regarding `CC[N+](CC)(CC(=O)Nc1c(C)cccc1C)Cc1ccccc1`, the growth was 92.2% (inactive).
Take `CC1=CCC2CC1C2(C)C` (configuration not stated): the growth is -8.84% (active) and 108% (inactive).
In the case of `CC1(C)[C@@H](OC(=O)CCC(=O)O)CC[C@]2(C)[C@H]3C(=O)C=C4[C@@H]5C[C@@](C)(C(=O)O)CC[C@]5(C)CC[C@@]4(C)[C@]3(C)CC[C@@H]12`, the growth was 99.2% (inactive) and -46.5% (active).
For `CCC(O)c1ccccc1` (configuration not stated), the growth is 135% (inactive) and 85.4% (inactive).
Take `CN(Cc1ccccc1)Cc1ccccc1`: the growth is 99.8% (inactive).
`COc1ccc(-c2ncnc3c2ncn3C/C=C/CCl)cc1`: the growth is 80.5% (inactive) and 77.7% (inactive).
For the compound `NS(=O)(=O)c1cc2c(cc1Cl)NC(C(Cl)Cl)NS2(=O)=O` (configuration not stated), the growth is 84.4% (inactive) and 95% (inactive).
Consider `O=Nc1ccc(O)cc1`, for which the growth is 108% (inactive) and 96.8% (inactive).
Take `COc1ccc2c(=O)cc(-c3ccccc3)[nH]c2c1`: the growth is 65.2% (inactive) and 30.5% (inactive).
The same measure, in the same setting: for `O=CC(O)C(O)C(O)CO` (configuration not stated) the value was 106% (inactive); for `CN(C)c1ccc(/C=C(\C#N)c2ccccc2)cc1`, 20.1% (inactive) and 66.6% (inactive) and 56.6% (inactive).
Take `OCCN1CCN(CCO)CC1`: the growth is 117% (inactive).
Turning to `CC1=C[C@H]2c3c(c(O)c(O)c4oc5cc(O)cc(O)c5c(=O)c34)[C@H](c3cc(O)c(O)c4oc5cc(O)cc(O)c5c(=O)c34)[C@H]2C(C)(C)C1`, the growth is 21% (inactive) and 0.565% (active).
Same read-out and setting: the result for `CCOc1ccc2c(S(=O)(=O)O)cccc2c1[N+](=O)[O-]` reads 114% (inactive) and 100% (inactive).
With `Nc1ccccc1Nc1ccccc1`, the growth was 86.1% (inactive) and 115% (inactive).
Still for that read-out and setting: for `Oc1ccccc1C=NCC1CCC(CN=Cc2ccccc2O)CC1` (configuration not stated) the value was 102% (inactive).
As for `Clc1ccc(NC(Nc2ccc(Cl)cc2)C(Cl)(Cl)Cl)cc1`, the growth is 90.1% (inactive) and 99.6% (inactive).

Another test concerns M14 melanoma. The test is described as above. The following applies: 10 µM unless noted.
Consider `COc1ccc(/C(C#N)=C/c2ccccn2)cc1`, for which the growth is 109% (inactive) and 111% (inactive).
Regarding `O=C1OC2(c3ccccc31)c1ccc(O)c(O)c1Oc1c2ccc(O)c1O`, the growth was 113% (inactive).
For the compound `CC(=O)Nc1cccc2c1CCCC2`, the growth is 94.5% (inactive) and 101% (inactive).
Turning to `CN(C)c1ccc2nc3ccc(N)cc3[n+](-c3ccccc3)c2c1`, the growth is 40.8% (inactive) and 15% (inactive).
As to `CCN(CC)CCOc1ccc(/C=N/Nc2nc3c([nH]2)c(=O)n(C)c(=O)n3C)cc1`, the growth is 96.7% (inactive) and 97.6% (inactive).
On to `O=C1CCN(Cc2ccccc2)C(=S)N1`, for which the growth was 103% (inactive) and 112% (inactive).
On to `CC(C)Cc1ccc(C(C)C(=O)NCc2ccc(Cn3c(=O)sn(CCCI)c3=O)cc2)cc1` (configuration not stated), for which the growth is 88.8% (inactive) and -66.9% (active).
On to `CCc1c(CC(=O)O)c2cc(C)ccc2n1Cc1ccc(Cl)cc1`, for which the growth was 101% (inactive) and 85.4% (inactive).
For `CNC(=O)c1ccc(C)c(-n2c(C)cc(OCc3ccc(F)cc3F)c(Br)c2=O)c1`, the growth is 76.6% (inactive) and 98.4% (inactive).
On the same count and under the same terms, for `O=[N+]([O-])c1ccc(-n2[nH]nnc2=S)cc1` the value was 109% (inactive).
Same read-out and setting: the result for `COC(=O)/C=C/c1cc(O)c2c(c1)C(C(=O)OC)C(c1ccc(O)c(O)c1)O2` (configuration not stated) reads 2.19% (active) and 6.67% (active); that for `COC(=O)c1nc(N)nc(C(=O)OC)c1C(=O)c1ccc(OC)cc1`, 108% (inactive) and 48.5% (inactive); that for `COc1cc2c(c(OC)c1OC)-c1ccc(OC)c(=O)cc1[C@@H](NC(C)=O)CC2`, 2.32% (active) and -7.49% (active) and 1.7% (active).
With `CN1CCN(c2ccc3nc(-c4c(N)c5c(F)cccc5[nH]c4=O)[nH]c3c2)CC1`, the growth is -25.3% (active) and 2.34% (active).
On to `NC(=S)NN=C1CCC(C2CCCCC2)CC1` (configuration not stated), for which the growth was 92.2% (inactive) and 85% (inactive).
Turning to `c1ccc2cc(C[n+]3ccn(Cc4ccc5ccccc5n4)c3)ccc2c1`, the growth is 9.07% (active) and 35.4% (inactive).
In the case of `CN(C)CCC(=O)c1ccc(Cl)cc1`, the growth is 98.6% (inactive) and 109% (inactive).
For the compound `Fc1ccccc1Nc1n[nH]c(=S)s1`, the growth is 109% (inactive).
For `CCOc1ccc2cc(-c3nn(CC4CCN(C)CC4)c4ncnc(N)c34)ccc2c1`, the growth is 98.4% (inactive) and -77.3% (active).
Same read-out and setting: for `CC[N+](CC)(CC(=O)Nc1c(C)cccc1C)Cc1ccccc1` the value was 95.3% (inactive) and 100% (inactive).
As to `CC1=CCC2CC1C2(C)C` (configuration not stated), the growth is 98.3% (inactive) and 90.3% (inactive).
In the case of `CC1(C)[C@@H](OC(=O)CCC(=O)O)CC[C@]2(C)[C@H]3C(=O)C=C4[C@@H]5C[C@@](C)(C(=O)O)CC[C@]5(C)CC[C@@]4(C)[C@]3(C)CC[C@@H]12`, the growth was 103% (inactive) and -12.8% (active).
Consider `CCC(O)c1ccccc1` (configuration not stated), for which the growth was 100% (inactive).
As to `CN(Cc1ccccc1)Cc1ccccc1`, the growth is 102% (inactive).
`COc1ccc(-c2ncnc3c2ncn3C/C=C/CCl)cc1`: the growth is 70.9% (inactive) and 87% (inactive).
With `NS(=O)(=O)c1cc2c(cc1Cl)NC(C(Cl)Cl)NS2(=O)=O` (configuration not stated), the growth is 97.5% (inactive) and 107% (inactive).
Take `O=Nc1ccc(O)cc1`: the growth is 97.8% (inactive) and 102% (inactive).
Regarding `COc1ccc2c(=O)cc(-c3ccccc3)[nH]c2c1`, the growth was 4.76% (active) and 0.39% (active).
Take `O=CC(O)C(O)C(O)CO` (configuration not stated): the growth is 113% (inactive) and 98% (inactive).
On to `CN(C)c1ccc(/C=C(\C#N)c2ccccc2)cc1`, for which the growth is 19.1% (inactive) and 30.2% (inactive) and 24% (inactive).
For `OCCN1CCN(CCO)CC1`, the growth is 102% (inactive) and 91.1% (inactive) and 103% (inactive).
Consider `CC1=C[C@H]2c3c(c(O)c(O)c4oc5cc(O)cc(O)c5c(=O)c34)[C@H](c3cc(O)c(O)c4oc5cc(O)cc(O)c5c(=O)c34)[C@H]2C(C)(C)C1`, for which the growth was -9.96% (active) and -19.6% (active).
As to `CCOc1ccc2c(S(=O)(=O)O)cccc2c1[N+](=O)[O-]`, the growth is 108% (inactive) and 99.6% (inactive).
Regarding `Nc1ccccc1Nc1ccccc1`, the growth was 106% (inactive) and 102% (inactive).
On to `Oc1ccccc1C=NCC1CCC(CN=Cc2ccccc2O)CC1` (configuration not stated), for which the growth was 98.8% (inactive).
`Clc1ccc(NC(Nc2ccc(Cl)cc2)C(Cl)(Cl)Cl)cc1`: the growth is 71.1% (inactive) and 82.3% (inactive).

These data come from PubChem BioAssay (NCI).
